Assay results taken from PubChem BioAssay (NCI).
This is part of a sample that, as a whole, favours compounds with a hit. Of some 83,000 tested, about 20% had one in any assay.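 How to read the values: 0–100, growth inhibition (40 = 60% inhibited); 0, no net growth; -100 to 0, cell death (-40 = 40% of starting cells died; -100 = all dead).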 Unmarked numbers belong to inactive results. The source made the active and inactive calls. How the source made its calls: active means growth percent below 10; inactive means the rest.

Tests used:
Assay in all cases: NCI-60 one-dose screen, 48 h (100 = growth as untreated, 0 = no growth, -100 = all killed)
Conditions in all cases: 10 µM unless noted
HCT-15 colon = tested on: HCT-15 colon
HT29 colon = tested on: HT29 colon
SNB-75 CNS = tested on: SNB-75 CNS
SNB-19 CNS = tested on: SNB-19 CNS
U251 CNS = tested on: U251 CNS
PC-3 prostate = tested on: PC-3 prostate
SK-MEL-5 melanoma = tested on: SK-MEL-5 melanoma
UACC-62 melanoma = tested on: UACC-62 melanoma
SK-MEL-28 melanoma = tested on: SK-MEL-28 melanoma
LOX IMVI melanoma = tested on: LOX IMVI melanoma

| SMILES | growth (HCT-15 colon) | growth (HT29 colon) | growth (SNB-75 CNS) | growth (SNB-19 CNS) | growth (U251 CNS) | growth (PC-3 prostate) | growth (SK-MEL-5 melanoma) | growth (UACC-62 melanoma) | growth (SK-MEL-28 melanoma) | growth (LOX IMVI melanoma) |
| --- | --- | --- | --- | --- | --- | --- | --- | --- | --- | --- |
| C/C(=N\O)c1ccc(NC(=O)CSc2nnc(-c3cc(-c4ccc(S(C)(=O)=O)cc4)nc4ccccc34)n2-c2ccccc2)cc1 | 84.7% | 102% | 57% | 87.6% | 93.5% | 68.5% | 74.8% | 80.6% | 102% |  |
| O=C1/C=C/[C@@H](O)[C@@H]2C[C@@H](O)C[C@H]2/C=C/CCC[C@H](CCO)O1 | 10% | -2.5% (active) | 33.1% | 31.4% | 20.7% | 19.6% | -94.6% (active) | 25.3% | -3.47% (active) | -61.4% (active) |
| C[C@H](CCCC(=O)NCC#CCN1CCN(C)CC1)[C@H]1CC[C@H]2[C@@H]3CC[C@@H]4CC(=O)CC[C@]4(C)[C@H]3CC[C@]12C | 78.6% | 32.2% | 89.8% | 102% | 88% | 77.1% | 90.7% | 97.7% | 89.3% |  |
| CCOC(=O)C(=CNc1cnc(Nc2ccc(N3CCOCC3)cc2)nc1Oc1ccc(OC)cc1)C(=O)OCC | 69.4% | 40.6% | -14.3% (active) | 41.7% | -19.4% (active) | 67.7% | 74% | 47.1% | 76.6% |  |
| CCCCCCCCCCCCCCCCCC1=NC(C)(C)CN1CC(C)O (stereo not drawn) | 10.3% | -4.49% (active) | 97.8% | 85.3% | 74% | 53.4% | 100% | 105% | 105% | -83.1% (active) |
| COC(=O)CC[C@@H]1O[C@@H](c2ccc(F)cc2)[C@@H](O)[C@H]1O | 105% | 108% | 90.1% | 108% | 109% | 96.8% | 95.7% | 106% | 102% |  |
| CCC1S/C(=N\N=C(\C)c2cc3cc(Cl)ccc3o2)N(c2ccccc2)C1=O (stereo not drawn) | 107% | 111% | 110% | 101% | 99% | 84.6% | 49.5% | 88.9% | 111% | 85.4% |
| O=C(/C=C/c1ccc(Cl)cc1)c1cccc(OCCCOc2cccc(C(=O)/C=C/c3ccc(Cl)cc3)c2)c1 | 90.3% | 98.6% | 91.5% | 99.1% | 86.3% | 104% | 102% | 90% | 102% |  |
| Nc1ncnc2c1N=C(c1ccc3c(c1)OCO3)CC(c1cccc(Nc3ccnc4cc(C(F)(F)F)ccc34)c1)N2 (stereo not drawn) | 70.8% | 69.6% | 76.9% | 77.3% | 37.4% | 75.6% | 84.6% | 87.1% | 101% |  |
| COc1ccc(/C=C/c2ccc3ccccc3n2)c(OC)c1 | 56% | 55.6% | 78% | 83.2% | 83.1% | 66.1% | 78.3% | 65.8% | 81.7% | 59.6% |
| Cc1[nH]c(C2CC(c3ccc(C(F)(F)F)c(F)c3)=NN2c2ccccc2)c(C)c1C(=O)NCC(F)(F)F (stereo not drawn) | 76.2% | 84.6% | 82.5% | 85.6% | 91% | 74.6% | 95.7% | 75.5% | 96.9% | 88.6% |
| Cc1ccc(C(=O)Nc2cccc(C#Cc3cccc4[nH]nc(N)c34)c2)cc1C(F)(F)F | 48.9% | 27.3% | 88.4% | 113% | 81.5% | 69.8% | 73.3% | 41.1% | 41.7% |  |
| CC1=C(CCC(C)NCc2ccc(OCCCN3CCCCC3)cc2)C(C)(C)CCC1 (stereo not drawn) | -67.2% (active) | -81.9% (active) | -59.7% (active) | -45.7% (active) | -85.6% (active) | -56.1% (active) | -94.6% (active) | -77% (active) | -83.4% (active) | -88.7% (active) |
| CC1C(/C=N/NC(N)=S)C(C#N)(C#N)C1(C#N)C#N (stereo not drawn) | 109% | 110% | 92.7% | 101% | 102% | 92.9% | 104% | 96.9% | 116% |  |
| C=C1C(=O)O[C@H]2[C@H]1CC/C(COC(=O)/C=C\C(=O)NCc1ccc(Cn3c(=O)sn(CCCCC)c3=O)cc1)=C\CC[C@@]1(C)O[C@@H]21 | 38.8% | 41.3% | 110% | 94.8% | 84.4% | 81.9% | 106% | 70.1% | 91.1% | 62.6% |
| O=C(/C=C/c1cccc(Cl)c1Cl)Nc1ncc(Cc2ccccc2Cl)s1 | 21.1% | 11.9% | 36.4% | 47.2% | 50.9% | 56.5% | 45.8% | 42.7% | 58.6% | 44.7% |
| NS(=O)(=O)c1ccc(NC(=O)/C(=C\c2ccc(Cl)cc2Cl)NC(=O)c2ccccc2)cc1 | 110% | 103% | 81.4% | 95.6% | 97.1% | 89.4% | 90.2% | 74.9% | 110% |  |
| Clc1c(Cl)[n+](Cc2ccc3ccccc3c2)cn1Cc1ccc2ccccc2c1 | 75.1% | -69.4% (active) | 10.3% | 26.8% | -82.6% (active) | 3.79% (active) | -79.7% (active) | -42.8% (active) | 16.1% |  |
| O=C1/C(=C/c2ccccn2)NC(=S)N1c1ccccc1Cl | 38.2% | 71.1% | 82% | 58.6% | 34.6% | 52.2% | 57.9% | 66.7% | 74% |  |
| COc1ccc(C(=O)Cn2c(C(=O)c3ccc(OC)cc3)nc3ccccc32)cc1 | 15.9% | 14.9% | 10.4% | 48.8% | 18.3% | 34.2% | 23.5% | 13.9% | 42.8% |  |
| Cc1ccc(-c2csc(N(C(=O)N3CCN(c4cc5c(cc4F)c(=O)c(C(=O)O)cn5C4CC4)CC3)c3ccccc3)n2)cc1 | 7.57% (active) | 3.8% (active) | 18.6% | 15.7% | 12.6% | 11.8% | -57.2% (active) | 1.23% (active) | 32.3% | 7.08% (active) |
| CSC1=Nc2c(c(C)c(-c3ccccc3)n2CCCC(=O)O)C2=NC(=O)C[C@H](C)N12 | 127% | 94.1% | 79.7% | 101% | 103% | 97.6% | 92.4% | 107% | 105% |  |
| Cc1ccc(/C=C(\C#N)n2nnc3cc(F)c(F)cc32)cc1 | 14.6% | 5.95% (active) | -15.2% (active) | 31.9% | 24.4% | 21.3% | 16.4% | 34.7% | 39.5% | -17.6% (active) |
| CCN1C(=O)N(CC)C2C1NN=c1s/c(=C\c3ccc[nH]3)c(=O)n12 (stereo not drawn) | 24.4% | -10.4% (active) | -23.6% (active) | 24.9% | 9.08% (active) | 19.6% | 30% | 25.7% | 46% | 43% |
| NC(=O)c1cccc([C@@H]2O[C@H](CO)[C@@H](O)[C@H]2O)c1 | 12.8% | 54% | 9.91% (active) | 54.2% | 41.1% | 47.8% | 97.4% | 88.6% | 62.1% |  |
| Cc1ccc(S(=O)(=O)OCCCOS(=O)(=O)c2ccc(C)cc2)cc1 | 106% | 102% | 99.7% | 97.9% | 96.4% | 89.3% | 116% | 103% | 109% |  |
| C=C1C(=O)O[C@H]2[C@H]1CC/C(COC(=O)/C=C\C(=O)NCc1ccc(Cn3c(=O)sn(CCCl)c3=O)cc1)=C\CC[C@@]1(C)O[C@@H]21 | 44.8% | 86.6% | 99.5% | 111% | 88.9% | 94.6% | 101% | 85.7% | 87% |  |
| Fc1ccc(Cn2cc(CSc3nc4ccccc4o3)nn2)cc1 | 104% | 99.8% | 92.2% | 92.5% | 105% | 98.3% | 110% | 84.3% | 98.9% |  |
